# TRPM1 prom inh = inhibitors of MITF-dependent TRPM1 promoter reporter, primary screen, cell-based, SK-MEL-5, single point, luciferase. SK-MEL-5 TRPM1 promoter luciferase, 24 h. inhibition, % at 12.5 µM. actives 0.83% (n = 330,000);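 active = mean inhibition across replicates of 60% or more, whatever share of single replicates reaches that level; inconclusive = some that reach 60%, reason not given; inactive = mean inhibition across replicates below 60%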
# CF NFkB inh = inhibitors of PAF-induced NF-kB signaling, primary screen, cell-based, GFP fluorescence, uHTS; KKLEB NF-kB-GFP reporter, GFP fluorescence overnight; inhibition, % at 5 µM; actives 0.86% (n = 360,000); AID 588850, 2011;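 active = at least 50% inhibition at 5 µM, scaled per plate between neutral and stimulator controls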;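 also: PAF is a Pseudomonas aeruginosa culture filtrate used as stimulus; plate controls were PAF-stimulated DMSO wells for no effect and unstimulated DMSO wells for full effect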
# KKLEB tox = cytotoxicity in KKLEB CF airway cells, primary screen, cytotoxicity control for CF NF-kB inhibitor project, cell-based, uHTS, fluorescence assay plates | actives 0.36% (n = 360,000) | KKLEB CF airway cells viability, ATPlite luminescence, overnight; stronger effect = lower value; cells stimulated with P. aeruginosa culture filtrate | activity change (cytotoxicity), % at 5 µM;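 active = corrected activity change at or below -50% at 5 µM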
# Peg3 promoter = Peg3 promoter-driven luciferase inhibitors, primary screen, cell-based, HeLa, luciferase luminescence | HeLa PEG-Prom luciferase reporter, overnight | inhibition, % at 20 µM | actives 1.7% (n = 360,000) | AID 588405, 2011;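 active = inhibition of at least 50% at 20 µM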
# Shn3 3UTR inh = reduction of Shn3 3'UTR firefly luciferase signal, primary screen, Schnurri-3 inhibitor project, cell-based, Clone20 osteoblasts, set 2; actives 0.52% (n = 360,000); Clone20 osteoblast Shn3 3'UTR firefly luciferase, 24 h; inhibition, % at 12.5 µM; AID 588674, 2011;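 active = mean inhibition of at least 75% with every replicate also reaching 75%; inconclusive = mean inhibition at least 75% but some replicate below; inactive = mean inhibition below 75%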;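 also: 0% = median of neutral control wells and 100% = pilot-screen positive control compound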
# HIF-2a inh = HIF-2a reporter inhibitors, primary screen, luminescence, 786-0 RCC cells; 786-0 RCC cells HIF-2a reporter, luciferase luminescence, overnight; inhibition, % at 18.8 µM; actives 0.72% (n = 360,000);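 active = inhibition of the luminescence signal of 40% or more relative to plate controls, in a single-dose primary screen at 18.75 µM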
# An asterisk follows results filed as active; ? = inconclusive; / = no result given. Compounds with a hit are over-represented: about 2.7% of the library has one in this group of screens.
SMILES,TRPM1 prom inh,CF NFkB inh,KKLEB tox,Peg3 promoter,Shn3 3UTR inh,HIF-2a inh
C#CCn1c(=NC(=O)c2ccc(S(=O)(=O)N3CCc4ccccc4C3)cc2)sc2cc(S(N)(=O)=O)ccc21,90.4*,52.2*,-52.6*,102.7*,97.3*,-6.6
COc1ccc(NS(=O)(=O)c2cccc(C(=O)N3CCCC3)c2)cc1,7.4,10.9,12.8,57.8*,6.9,9.9
O=C(CCl)Nc1cc(-c2ccccc2)nn1-c1ccccc1,67.0*,-0.3,-53.5*,40.6,19.4,-24.6
O=C(NN=Cc1cccc2ccccc12)C(=O)NN=Cc1cccc2ccccc12,0.0,-24.3,6.2,51.1*,19.5,2.3
N=c1c2c(-c3ccccc3)c(-c3ccccc3)n(Cc3ccco3)c2ncn1Cc1ccco1,66.5*,28.7,-13.5,104.7*,13.4,30.2
Cc1ccc(S(=O)(=O)N(C(=O)c2ccncc2)c2ccc(OC(=O)c3ccncc3)c3ccccc23)c(C)c1,46.4,21.0,-4.5,50.8*,13.8,39.8
Fc1ccc(-c2nnc(-c3ccc(Cl)cc3Cl)o2)cc1,/,-52.5,-55.0*,-108.6,8.5,-117.8
COc1ccc2[nH]c(C)c(CCN(Cc3cccs3)C(=S)Nc3ccc(F)cc3)c2c1,8.5,15.1,-14.4,-8.0,86.2*,-21.2
Cc1ccc(NC(=O)c2cc(-c3cccs3)nc3ccccc23)nc1,1.3,-3.1,-0.1,41.1,34.0,-6.2
COc1ccc(Cl)cc1NC(=O)c1cc(C)no1,20.3,-3.7,3.3,-2.0,-0.8,8.7
O=c1c(Cl)c(Cl)cnn1Cc1ccc(F)cc1,81.1*,34.7,-4.8,73.9*,-2.8,14.1
Cc1ccc(-c2nnc(SCC(=O)N/N=C/c3ccc(C)s3)n2-c2ccccc2)cc1,-3.7,13.6,1.1,65.3*,5.8,12.7
O=C1C(Cc2ccccc2)Nc2ncnc(N3CCc4ccccc4C3)c2N1Cc1ccc(Cl)cc1 (configuration not stated),8.3,16.5,2.7,51.0*,6.6,3.3
COc1cccc(N2CCN(c3ncnc4c3cnn4-c3ccc(C)cc3C)CC2)c1,67.6*,80.3*,-82.9*,101.8*,90.9*,-121.7
Cc1cc(C(=O)COC(=O)c2ccc[nH]c2=O)c(C)n1-c1ccccc1,-26.0,-1.6,-10.8,-12.8,16.1,43.8*
O=C(c1ccccc1)c1c[nH]cc1-c1ccccc1,-21.1,2.2,4.1,-5.5,-0.1,7.5
O=C(Oc1c(CN2CCOCC2)cc(Cl)c2cccnc12)c1ccccc1F,68.5*,-6.6,-4.9,22.5,40.2,3.1
Cc1ccccc1Oc1ccc2c(c1)[C@@H]1C[C@H](N(C)C(=O)NC3CCCCC3)[C@H]([C@H](C)O)C(=O)N1CC2,10.2,12.8,-0.2,-1.4,14.3,-17.2
Cc1cc(C(=O)c2ccc3ccccc3c2)c(C)o1,/,-5.8,10.4,-25.5,-21.3,-82.5
O=C(O)C1CCCCC1C(=O)Nc1ccc(S(=O)(=O)N2CCCCC2)cc1 (configuration not stated),-4.4,-3.1,-1.1,9.0,-0.2,-3.1
CCCCn1nc(C(=O)N(CC)CC(=O)Nc2c(F)cccc2F)c2ccccc2c1=O,6.4,-6.0,9.6,26.3,6.3,10.0
CC(C)C(=O)Nc1ccc(N2CCOCC2)c(S(=O)(=O)Nc2ccccc2Cl)c1,3.0,16.6,0.3,22.1,2.5,8.5
COC(=O)/C=C\C(C#N)(C#N)N=Cc1ccc(OC)cc1,2.6,9.1,-13.4,104.9*,4.0,-12.3
CC1=Nc2ccccc2/C1=C/c1sc(=S)n(-c2cccc(C(=O)O)c2)c1O,-6.9,-23.9,-9.2,-21.1,-82.6,41.0*
CCc1cc[n+](C2=C([O-])c3ccccc3C(=O)/C2=N\S(=O)(=O)c2cccs2)cc1,96.6*,73.5*,-24.9,-20.3,58.9,-32.1
SMILES,TRPM1 prom inh,CF NFkB inh,KKLEB tox,Peg3 promoter,Shn3 3UTR inh,HIF-2a inh
CSc1ncc(Cl)c(C(=O)Nc2ccc(NC(C)=O)cc2)n1,-14.1,-15.7,8.1,-3.9,-76.6,-5.2
CC(=NNC(=S)Nc1ccccc1Cl)c1ccccn1,46.5,-1.0,8.1,-36.8,90.3*,-200.0
O=S(=O)(c1ccc(Cl)cc1)N1CCN(Cc2ccncc2)CC1,9.9,-3.9,7.3,-10.6,-10.8,17.3
COc1ccc(C(=O)NC2CCSc3ccccc32)cc1S(=O)(=O)N1CCOCC1 (configuration not stated),-0.6,-31.9,-1.0,-18.1,-47.6,-11.7
Cc1c(C(=O)NCc2ccc(F)cc2)sc(=O)n1Cc1ccc(Cl)c(Cl)c1,/,-41.6,-1.4,23.7,34.3,1.2
Cc1cccnc1NC(=O)c1ccc(NS(=O)(=O)/C=C/c2ccccc2)cc1,2.7,20.1,4.4,6.8,10.0,5.7
CCOC(=O)c1sc(NC(=O)c2c(CC)noc2C)nc1C,-13.0,-21.6,0.8,0.3,10.5,-18.8
CC1CN(S(=O)(=O)c2ccc(C(=O)Nc3nc(-c4cc5ccccc5o4)cs3)cc2)CC(C)O1 (configuration not stated),9.1,50.4*,-54.2*,31.9,86.5*,8.9
COc1ccc(Oc2nc3c(c(=O)n(C)c(=O)n3C)n2C)cc1,-15.7,27.2,-2.7,2.2,-9.6,24.8
COC(=O)c1cnc(Nc2nc(C(N)Cc3ccc(Cl)cc3)cs2)nc1C(F)(F)F (configuration not stated),/,15.7,-16.2,95.9*,-2.3,17.4
CCN(CC(=O)Nc1ccc(OC)cc1)C(=O)c1ccc2c(c1)NC(=O)CS2,-16.5,-10.6,7.7,3.3,4.5,-10.9
COc1cccc(CN(C)S(=O)(=O)c2c(C)noc2C)c1OC,0.0,6.9,14.1,7.5,9.4,9.6
CCc1cc2c(-c3ccccc3)cc(=O)oc2cc1OCC(C)=O,2.4,4.5,-0.2,11.0,2.4,-8.9
Cc1cccc(C)c1NC(=O)C1(C)CSCC(=O)N1CCc1ccc(O)cc1 (configuration not stated),/,/,/,/,/,3.4
CCc1ccc2nc(N(CCCN(C)C)C(=O)c3ccc(S(=O)(=O)N4CCCC4)cc3)sc2c1,-15.5,-7.0,-11.5,-55.4,11.1,-9.1
Cc1ccc(OCC(=O)c2cc(C)n(C)c2C)c([N+](=O)[O-])n1,-6.2,6.1,-1.2,-47.6,-2.9,-45.6

# Bioassay records from PubChem BioAssay.
